# “And” between values parts separate entries of the source, which are not always exact repeats. Equal values may be shown once. The campaign covered roughly 5,500 compounds. About 2,000 (36%) were called active. Roughly 18% stayed inconclusive and do not appear here. Some of the results follow. A number with no mark means an inactive call. No stated cut-off is given here; in the data, active means normalized growth mostly below about 0.91 (no sharp cut-off); inconclusive means no clear call, values can overlap the other calls; inactive means mostly above about 0.92.
# Test: chemical genetic growth profiling, strain panel (AID 1159580);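 further: tested at 20 µM; growth read once vehicle control cultures reached saturation at 30 °C; 1 = growth at the plate median or of vehicle wells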
# Settings: S. cerevisiae deletion strains, growth OD
smiles,measurement,setting,value
CC1CCC(NC(=O)N(CCCl)N=O)CC1 (stereo not drawn),normalized growth,"locus YAL021C, strain ccr4, stronger effect = lower value",0.899 (active)
same,normalized growth,"locus YAL026C, strain drs2, stronger effect = lower value",0.24 (active)
same,normalized growth,"locus YAL030W, strain snc1, stronger effect = lower value",0.796 (active)
same,normalized growth,"locus YBL061C, strain skt5, stronger effect = lower value",0.965
same,normalized growth,"locus YBR009C, strain hhf1, stronger effect = lower value",0.244 (active)
same,normalized growth,"locus YBR021W, strain FUR4, stronger effect = lower value",1.02
same,normalized growth,"locus YBR023C, strain chs3, stronger effect = lower value",0.876 (active)
same,normalized growth,"locus YBR171W, strain sec66, stronger effect = lower value",0.68 (active)
same,normalized growth,"locus YBR229C, strain ROT2, stronger effect = lower value",0.998
same,normalized growth,"locus YBR231C, strain swc5, stronger effect = lower value",0.755 (active)
same,normalized growth,"locus YBR279W, strain paf1, stronger effect = lower value",0.863 (active)
same,normalized growth,"locus YCL011C, strain gbp2, stronger effect = lower value",0.095 (active)
same,normalized growth,"locus YCL016C, strain dcc1, stronger effect = lower value",0.703 (active)
same,normalized growth,"locus YCL029C, strain bik1, stronger effect = lower value",1.01
same,normalized growth,"locus YCL061C, strain MRC1, stronger effect = lower value",0.335 (active)
same,normalized growth,"locus YCL069W, strain vba3, stronger effect = lower value",0.834 (active)
same,normalized growth,"locus YCR088W, strain abp1, stronger effect = lower value",0.182 (active)
same,normalized growth,"locus YDL005C, strain med2, stronger effect = lower value",0.952
same,normalized growth,"locus YDL035C, strain GPR1, stronger effect = lower value",0.946
same,normalized growth,"locus YDL040C, strain nat1, stronger effect = lower value",0.983
same,normalized growth,"locus YDL074C, strain BRE1, stronger effect = lower value",0.874
same,normalized growth,"locus YDL101C, strain DUN1, stronger effect = lower value",0.995
same,normalized growth,"locus YDL134C, strain PPH21, stronger effect = lower value",0.995
same,normalized growth,"locus YDL185W, strain tfp1, stronger effect = lower value",1.01
same,normalized growth,"locus YDL192W, strain arf1, stronger effect = lower value",1
same,normalized growth,"locus YDR001C, strain nth1, stronger effect = lower value",0.678 (active)
same,normalized growth,"locus YDR069C, strain doa4, stronger effect = lower value",0.958
same,normalized growth,"locus YDR101C, strain arx1, stronger effect = lower value",0.99
same,normalized growth,"locus YDR137W, strain rgp1, stronger effect = lower value",0.718 (active)
same,normalized growth,"locus YDR150W, strain NUM1, stronger effect = lower value",0.998
same,normalized growth,"locus YDR159W, strain sac3, stronger effect = lower value",0.852 (active)
same,normalized growth,"locus YDR162C, strain NBP2, stronger effect = lower value",0.968
same,normalized growth,"locus YDR195W, strain ref2",0.994
same,normalized growth,"locus YDR297W, strain sur2, stronger effect = lower value",0.951
same,normalized growth,"locus YDR318W, strain mcm21, stronger effect = lower value",0.979
same,normalized growth,"locus YDR334W, strain swr1, stronger effect = lower value",0.187 (active)
same,normalized growth,"locus YDR335W, strain msn5, stronger effect = lower value",0.933
same,normalized growth,"locus YDR388W, stronger effect = lower value",1.01
same,normalized growth,"locus YDR392W, strain spt3, stronger effect = lower value",0.126 (active)
same,normalized growth,"locus YDR502C, strain sam2, stronger effect = lower value",0.859 (active)
same,normalized growth,"locus YEL003W, strain gim4, stronger effect = lower value",0.0715 (active)
same,normalized growth,"locus YEL037C, strain rad23, stronger effect = lower value",0.865 (active)
same,normalized growth,"locus YEL061C, strain CIN8 (second series), stronger effect = lower value",0.339 (active)
same,normalized growth,"locus YEL061C, strain CIN8, stronger effect = lower value",0.992
same,normalized growth,"locus YER015W, strain faa2, stronger effect = lower value",0.593 (active)
same,normalized growth,"locus YER016W, strain bim1, stronger effect = lower value",0.895 (active)
same,normalized growth,"locus YER110C, stronger effect = lower value",1.01
same,normalized growth,"locus YER111C, strain swi4, stronger effect = lower value",0.961
same,normalized growth,"locus YER155C, strain BEM2 (second series), stronger effect = lower value",0.112 (active)
same,normalized growth,"locus YER155C, strain BEM2, stronger effect = lower value",1
same,normalized growth,"locus YER167W, strain BCK2, stronger effect = lower value",0.938
same,normalized growth,"locus YFR010W, strain ubp6, stronger effect = lower value",0.85 (active)
same,normalized growth,"locus YGL078C, strain dbp3, stronger effect = lower value",0.957
same,normalized growth,"locus YGL086W, strain mad1, stronger effect = lower value",0.937
same,normalized growth,"locus YGL167C, strain pmr1, stronger effect = lower value",0.98
same,normalized growth,"locus YGL173C, strain kem1, stronger effect = lower value",0.895 (active)
same,normalized growth,"locus YGL227W, strain vid30, stronger effect = lower value",0.07 (active)
same,normalized growth,"locus YGL240W, strain doc1, stronger effect = lower value",0.8 (active)
same,normalized growth,"locus YGL248W, strain PDE1, stronger effect = lower value",1
same,normalized growth,"locus YGL253W, strain hxk2, stronger effect = lower value",0.771 (active)
same,normalized growth,"locus YGR135W, strain pre9, stronger effect = lower value",0.935
same,normalized growth,"locus YGR252W, strain gcn5, stronger effect = lower value",0.993
same,normalized growth,"locus YHR013C, strain ard1, stronger effect = lower value",0.578 (active)
same,normalized growth,"locus YHR027C, strain rpn1, stronger effect = lower value",0.695 (active)
same,normalized growth,"locus YHR030C, strain SLT2, stronger effect = lower value",0.991 and 0.89
same,normalized growth,"locus YHR079C, strain IRE1 (second series), stronger effect = lower value",1
same,normalized growth,"locus YHR079C, strain IRE1, stronger effect = lower value",0.866
same,normalized growth,"locus YHR094C, strain hxt1, stronger effect = lower value",1.01
same,normalized growth,"locus YHR129C, strain ARP1, stronger effect = lower value",0.974
same,normalized growth,"locus YHR142W, strain chs7, stronger effect = lower value",0.476 (active)
same,normalized growth,"locus YHR200W, strain rpn10, stronger effect = lower value",0.982
same,normalized growth,"locus YIL066C, strain RNR3, stronger effect = lower value",0.949
same,normalized growth,"locus YIL073C, strain SPO22, stronger effect = lower value",1.02
same,normalized growth,"locus YIL125W, strain kgd1, stronger effect = lower value",0.929 (active)
same,normalized growth,"locus YIR030C, strain dcg1, stronger effect = lower value",0.995
same,normalized growth,"locus YJL092W, strain hpr5, stronger effect = lower value",0.644 (active)
same,normalized growth,"locus YJL095W, strain BCK1 (second series), stronger effect = lower value",0.887 (active)
same,normalized growth,"locus YJL095W, strain BCK1, stronger effect = lower value",0.928 and 0.908
same,normalized growth,"locus YJL115W, strain asf1, stronger effect = lower value",0.622 (active)
same,normalized growth,"locus YJL129C, strain trk1, stronger effect = lower value",0.196 (active)
same,normalized growth,"locus YJL134W, strain LCB3, stronger effect = lower value",0.997
same,normalized growth,"locus YJL154C, strain vps35, stronger effect = lower value",0.975
same,normalized growth,"locus YJL164C, strain tpk1, stronger effect = lower value",0.545 (active)
same,normalized growth,"locus YJL166W, strain qcr8, stronger effect = lower value",0.427 (active)
same,normalized growth,"locus YJL168C, strain set2, stronger effect = lower value",1.01
same,normalized growth,"locus YJL187C, strain SWE1 (second series), stronger effect = lower value",1
same,normalized growth,"locus YJR043C, strain POL32, stronger effect = lower value",0.662 (active)
same,normalized growth,"locus YJR066W, strain TOR1, stronger effect = lower value",0.894
same,normalized growth,"locus YKL009W, strain mrt4, stronger effect = lower value",0.921
same,normalized growth,"locus YKL068W, stronger effect = lower value",0.983
same,normalized growth,"locus YKL085W, strain MDH1 (second series), stronger effect = lower value",0.912 (active)
same,normalized growth,"locus YKL085W, strain MDH1, stronger effect = lower value",0.912 (active)
same,normalized growth,"locus YKL160W, strain elf1, stronger effect = lower value",0.914
same,normalized growth,"locus YKL190W, strain CNB1, stronger effect = lower value",0.996
same,normalized growth,"locus YKR001C, strain vps1, stronger effect = lower value",0.841 (active)
same,normalized growth,"locus YKR026C, strain gcn3, stronger effect = lower value",0.225 (active)
same,normalized growth,"locus YKR091W, strain srl3, stronger effect = lower value",0.81 (active)
same,normalized growth,"locus YLL001W, strain dnm1, stronger effect = lower value",0.929
same,normalized growth,"locus YLL026W, stronger effect = lower value",0.289 (active)
same,normalized growth,"locus YLL041C, strain sdh2, stronger effect = lower value",0.657 (active)
same,normalized growth,"locus YLR027C, strain aat2, stronger effect = lower value",0.344 (active)
same,normalized growth,"locus YLR039C, strain RIC1, stronger effect = lower value",0.771
same,normalized growth,"locus YLR058C, strain SHM2, stronger effect = lower value",0.995
same,normalized growth,"locus YLR102C, strain apc9, stronger effect = lower value",1.01
same,normalized growth,"locus YLR113W, strain HOG1, stronger effect = lower value",0.902
same,normalized growth,"locus YLR221C, strain rsa3, stronger effect = lower value",0.0809 (active)
same,normalized growth,"locus YLR258W, strain gsy2, stronger effect = lower value",0.728 (active)
same,normalized growth,"locus YLR262C, strain YPT6 (second series), stronger effect = lower value",0.635 (active)
same,normalized growth,"locus YLR262C, strain YPT6, stronger effect = lower value",0.656
same,normalized growth,"locus YLR268W, strain sec22, stronger effect = lower value",0.894
same,normalized growth,"locus YLR320W, strain mms22, stronger effect = lower value",0.232 (active)
same,normalized growth,"locus YLR330W, strain CHS5, stronger effect = lower value",0.977
same,normalized growth,"locus YLR342W, strain FKS1 (second series), stronger effect = lower value",0.991
same,normalized growth,"locus YLR342W, strain FKS1, stronger effect = lower value",0.819 (active)
same,normalized growth,"locus YLR357W, strain rsc2, stronger effect = lower value",0.549 (active)
same,normalized growth,"locus YLR370C, strain arc18, stronger effect = lower value",0.913
same,normalized growth,"locus YLR371W, strain rom2, stronger effect = lower value",0.941
same,normalized growth,"locus YLR384C, strain iki3, stronger effect = lower value",0.956
same,normalized growth,"locus YLR418C, strain cdc73, stronger effect = lower value",0.554 (active)
same,normalized growth,"locus YML016C, strain PPZ1, stronger effect = lower value",1
same,normalized growth,"locus YML032C, strain rad52, stronger effect = lower value",1.01
same,normalized growth,"locus YML120C, strain ndi1, stronger effect = lower value",0.128 (active)
same,normalized growth,"locus YML124C, strain tub3, stronger effect = lower value",1
same,normalized growth,"locus YMR058W, strain fet3, stronger effect = lower value",0.216 (active)
same,normalized growth,"locus YMR078C, strain ctf18, stronger effect = lower value",1
same,normalized growth,"locus YMR125W, strain sto1, stronger effect = lower value",0.0911 (active)
same,normalized growth,"locus YMR129W, stronger effect = lower value",0.0909 (active)
same,normalized growth,"locus YMR205C, strain PFK2, stronger effect = lower value",0.728 (active)
same,normalized growth,"locus YMR223W, strain ubp8, stronger effect = lower value",0.974
same,normalized growth,"locus YMR231W, strain pep5, stronger effect = lower value",0.981
same,normalized growth,"locus YMR307W, strain GAS1, stronger effect = lower value",0.721
same,normalized growth,"locus YNL067W, strain RPL9B, stronger effect = lower value",0.926
same,normalized growth,"locus YNL071W, strain lat1, stronger effect = lower value",0.0878 (active)
same,normalized growth,"locus YNL153C, strain GIM3, stronger effect = lower value",0.882
same,normalized growth,"locus YNL183C, strain NPR1, stronger effect = lower value",0.9
same,normalized growth,"locus YNL209W, strain ssb2, stronger effect = lower value",0.798 (active)
same,normalized growth,"locus YNL233W, strain BNI4, stronger effect = lower value",0.917
same,normalized growth,"locus YNL248C, strain rpa49, stronger effect = lower value",0.0991 (active)
same,normalized growth,"locus YNL250W, strain rad50, stronger effect = lower value",0.94
same,normalized growth,"locus YNL271C, strain bni1, stronger effect = lower value",0.93
same,normalized growth,"locus YNL298W, strain CLA4, stronger effect = lower value",0.957
same,normalized growth,"locus YNL307C, strain MCK1, stronger effect = lower value",0.89 (active)
same,normalized growth,"locus YNL322C, strain KRE1 (second series), stronger effect = lower value",0.121 (active)
same,normalized growth,"locus YNL322C, strain KRE1, stronger effect = lower value",0.985
same,normalized growth,"locus YNR049C, strain mso1, stronger effect = lower value",0.939
same,normalized growth,"locus YNR052C, strain pop2, stronger effect = lower value",1.02
same,normalized growth,"locus YOL012C, strain htz1",0.346
same,normalized growth,"locus YOL147C, strain pex11, stronger effect = lower value",1
same,normalized growth,"locus YOR001W, strain rrp6, stronger effect = lower value",0.084 (active)
same,normalized growth,"locus YOR061W, strain CKA2, stronger effect = lower value",1
same,normalized growth,"locus YOR069W, strain VPS5, stronger effect = lower value",0.998
same,normalized growth,"locus YOR070C, strain gyp1, stronger effect = lower value",0.658 (active)
same,normalized growth,"locus YOR080W, strain dia2, stronger effect = lower value",0.988
same,normalized growth,"locus YOR083W, strain WHI5, stronger effect = lower value",0.598 (active)
same,normalized growth,"locus YOR106W, strain vam3, stronger effect = lower value",0.598 (active)
same,normalized growth,"locus YOR136W, strain idh2, stronger effect = lower value",0.992
same,normalized growth,"locus YOR144C, strain elg1, stronger effect = lower value",0.998
same,normalized growth,"locus YOR184W, strain ser1, stronger effect = lower value",0.161 (active)
same,normalized growth,"locus YOR231W, strain MKK1, stronger effect = lower value",0.89
same,normalized growth,"locus YOR265W, strain rbl2, stronger effect = lower value",0.894 (active)
same,normalized growth,"locus YOR270C, strain vph1, stronger effect = lower value",0.503 (active)
same,normalized growth,"locus YOR290C, strain snf2, stronger effect = lower value",0.853 (active)
same,normalized growth,"locus YOR316C, strain cot1, stronger effect = lower value",1
same,normalized growth,"locus YPL051W, strain arl3, stronger effect = lower value",0.816 (active)
same,normalized growth,"locus YPL078C, strain atp4, stronger effect = lower value",0.878 (active)
same,normalized growth,"locus YPL106C, strain sse1, stronger effect = lower value",0.823 (active)
same,normalized growth,"locus YPL240C, strain hsp82, stronger effect = lower value",0.795 (active)
same,normalized growth,"locus YPL256C, strain CLN2, stronger effect = lower value",0.855
same,normalized growth,"locus YPR119W, strain clb2, stronger effect = lower value",1
same,normalized growth,"locus YPR141C, strain kar3, stronger effect = lower value",0.979
same,normalized growth,"locus YPR163C, strain tif3, stronger effect = lower value",0.964
same,normalized growth,"locus YPR167C, strain met16, stronger effect = lower value",0.999
same,normalized growth,"strain wtn01, stronger effect = lower value",0.858 (active)

# From PubChem BioAssay AID1159580 (chemical genetic matrix, 2015)
